Source: PubChem BioAssay (several laboratories)
DSG3 Ab inh: inhibitors of pemphigus antibody binding to human desmoglein-3; hit rate 0.48% among 310,000; binding (percent of control), % at 10 µM; P32926; DSG3-coupled beads, scFv-anti-DSG3-GFP binding, flow cytometry; active compounds read low;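 active = binding more than 3 SD below its plate's average and above zero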;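 note: hits lower antibody fragment binding to DSG3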
GRK2 inh: inhibitors of human GRK2 displacing RNA aptamer | bead flow cytometry, FAM-aptamer displacement from GRK2 | inhibition of aptamer binding, % at 10 µM | hit rate 0.59% among 330,000 | AID 488847;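 active = inhibition of aptamer binding above 40%, roughly 3 SD of noise, on plates passing a quality check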;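 note: median bead fluorescence of bound FAM aptamer so fluorescent compounds give negative values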
PKD1 inh: blocks activity of human protein kinase D1; Q15139; PKD1 kinase fluorescence polarization assay; inhibition, % (no concentration beside the values); hit rate 0.056% among 200,000
LANA-H2A inh: blocks KSHV LANA binding to histone H2A/H2B | Q9QR71 | cell-free LANA-H2A/H2B peptide, fluorescence polarization | inhibition, % (concentration not given with the values) | hit rate 0.6% among 320,000 | AID 2629; in the data active = inhibition mostly above about 10%, no sharp cut-off; inactive = mostly below about 6.7%
HDAC3 inh: human HDAC3 inhibition. O15379. recombinant HDAC3, fluorogenic peptide/trypsin coupled, fluorescence. inhibition, % at 8.3 µM. hit rate 0.15% among 320,000. AID 2718; in the data active = inhibition above about 26%, passing the limit was not always enough
VLA-4 inh: inhibition in a human VLA-4 binding assay; hit rate 0.2% among 330,000; VLA-4 expressing cells, ligand binding flow cytometry; P13612; inhibition, % (about 7 µM as worked out from the volumes in the protocol); AID 2557
GRK2 inh confirm: confirmation of human GRK2 inhibitors displacing RNA aptamer; shares compounds with GRK2 inh; bead-bound GRK2, FAM-aptamer displacement, flow cytometry; aptamer displacement, % at 10 µM; hit rate 4% among 2,000; AID 504451;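 active = aptamer displacement above 40%, near three times the noise of non-fluorescent compounds, on plates passing quality checks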;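 note: negative values mostly reflect intrinsic compound fluorescence rather than true enhancement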
Aptamer quench: counter-screen for GRK2 aptamer inhibitors: fluorescent aptamer quenchers; shares compounds with GRK2 inh; fluorescence change (kMESF span), kMESF (concentration not given with the values); 110 tested, under 10 active; Fluorescent RNA aptamer beads, quenching, flow cytometry; active compounds read high;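 active = compounds whose bead fluorescence drops by more than 37 kMESF across the dose range, marking them as dye quenchers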
FAM quench CP1: counter-screen for GRK2 aptamer inhibitors: fluorescent aptamer quenchers; Carboxyfluorescein RNA aptamer on beads, flow cytometry quenching; active compounds read low; shares compounds with GRK2 inh; 2,000 tested, under 10 active; fluorescence response (% of DMSO), % at 10 µM;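 active = compounds that quench the bead-bound fluorescent RNA probe, cutting fluorescence to under half of the solvent control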;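 note: counterscreen run without GRK2 so only probe quenching by compound is measured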
GRK2 confirm 2: confirmation of human GRK2 inhibitors binding RNA aptamer site | inhibition of aptamer binding, % at 10 µM | bead-bound GRK2, FAM-aptamer displacement, flow cytometry | shares compounds with GRK2 inh | 360 tested, under 10 active | AID 504782;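 active = inhibition of aptamer binding above 40%, about triple the noise seen with nonglowing compounds, on plates passing quality control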;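 note: negative values mostly come from compounds that fluoresce themselves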
FAM quench SP: counter-screen for GRK2 binding hits: quenchers of fluorescent RNA aptamer | shares compounds with GRK2 inh | carboxyfluorescein RNA aptamer beads, flow cytometry quenching; active compounds read low | fluorescence response vs DMSO, % at 10 µM | 360 tested, under 10 active;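 active = response vs DMSO under 50%, meaning signal dropped by over half, treated as fluorescence quencher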;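 note: labelled aptamer on streptavidin beads without GRK2 as a quench counter-screen; 100% = bead fluorescence of DMSO wells and lower means quenching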
The depositor's hits bear a star; ? = inconclusive; . = no result given. In the library only some 1.8% were active in any assay of this set; here they are far more common. Cut-off read from the data, not from the text of the source, unless noted: active = inhibition above about 50%; inactive = the rest.

SMILES	DSG3 Ab inh	GRK2 inh	PKD1 inh	LANA-H2A inh	HDAC3 inh	VLA-4 inh	GRK2 inh confirm	FAM quench CP1	others
CCc1ccc(N(CC(=O)NC2CCCCC2)C(=O)CNC(=O)c2ccco2)cc1	114	1	.	-9	6	3	.	.
O=C(Nc1ccc(Cl)cn1)C1CCN(c2ncnc3c2nc2n3CCCCC2)CC1	.	55*	.	1	4	-1	-4	107
S=C(NCC1CCCO1)NC1CC1 (stereo unspecified)	95	87*	6	-6	-1	-12	3	101
Cc1ccc(Cl)cc1N1CCN(C(=O)Cc2c(C(=O)O)[nH]c3ccccc23)CC1	103	1	5	-6	12	12	.	.
Nc1cc(C(=O)OCC(=O)N2CCOCC2)ccc1Cl	100	58*	.	7	-2	-8	-1	99
Nc1nc(=S)c2ncn(C3OC(CO)C(O)C3O)c2[nH]1 (stereo unspecified)	103	87*	.	2	11	10	8	101
CCOc1ccc(CCNC(=O)C2CC(C)=CCC2C(=O)O)cc1OCC (stereo unspecified)	116	66*	.	-2	3	26	53*	98	Aptamer quench=4.1
C=CC[C@@H](CC(=O)N(CCO)Cc1ccccc1)C(=O)NC[C@@H](OC(=O)[C@@H](CC=C)CC(=O)OC(C)(C)C)c1ccccc1	101	0	.	7	6	-8	.	.
O=S(=O)(Nc1ccon1)c1ccc(Br)cc1	.	0	.	-3	-2	1	.	.
Cc1oc(-c2ccc(Cl)cc2)nc1CN1CCCC(C(=O)NCc2cccnc2)C1 (stereo unspecified)	103	0	-4	2	5	3	-2	100	Aptamer quench=3.4
Cn1ncc(Br)c1N1C(=O)CCC1=O	95	1	.	2	-4	4	.	.
Cc1ccc(-c2csc3ncn(CC#N)c(=O)c23)cc1C	120	86*	.	2	4	-18	-1	93
O=C(CSc1cn(CCNC(=O)c2cccs2)c2ccccc12)NC1CCCCC1	110	7	-3	1	1	-6	.	.	GRK2 confirm 2=-26;FAM quench SP=97
CN(Cc1nc2ccccc2[nH]1)C(=O)C1CCC(=O)N(CCc2cccc(F)c2)C1 (stereo unspecified)	106	3	.	7	.	-11	0	103
O=C(Nc1nc2c(ccc3ccccc32)s1)c1ccco1	104	0	0	2	-7	15	.	.	GRK2 confirm 2=5;FAM quench SP=101
Nc1c2c(nc3sc4c(c13)CCCC4)CCCCCC2	95	83*	5	-1	-1	10	-4	92
Cc1nc2ccccc2n(CC(=O)Nc2cc(Cl)cc(Cl)c2)c1=O	88	0	-6	4	-5	4	.	.
O=C1OCc2ccc(NC(=O)c3sccc3Cl)cc21	.	73*	.	-4	1	13	-1	101
CCCOc1ccc(Br)cc1CSC(=N)N	103	0	4	1	-2	5	.	.
CCN(CC(=O)Nc1ccccc1C(F)(F)F)C(=O)COc1cccc2c1OC(C)(C)C2	100	3	.	-3	?	0	.	.
O=C(NCc1cccs1)c1cc(-c2ccc(O)cc2)on1	102	79*	.	-4	5	3	-3	98
NC(=O)C1CCN(C(=O)CN2CCc3ccccc32)CC1	.	2	-1	-3	-5	-10	.	.
COc1ccc(-c2nnc(C(C)Nc3cccc(C(=O)NC4CC4)c3)o2)cc1 (stereo unspecified)	.	11	.	0	-7	-5	2	100
O=Cc1ccc(Oc2ccc(F)cc2)nc1	97	9	-8	3	4	-4	.	.
